Measurements as given in PubChem BioAssay AID1159524 (National Center for Advancing Translational Sciences (NCATS), 2015).
Screen size: about 410,000 compounds; about 5,100 (1.2%) were called active. Where a call stands in place of a potency, no number is given. Inconclusive results (about 8%) are left out. This is one part of a sample in which actives are shown more often than they occur. Calls follow the shape of the full dose curve; tested in HEK293T cells.

Experiment: High Throughput Screening for Foot and Mouth Disease Virus Antivirals; also: read-out not given here; nearly all actives have a fitted effect of over 45% in size
Settings: FMDV antiviral cell-based qHTS; series mostly up to 57.9 µM
Potency is read from the fitted curve at half-maximal effect.

For OCC1CCCN(c2nc3cc4c(cc3cc2CNCc2cccs2)OCO4)C1 (stereo not drawn), which Potency is on record?
The Potency was “inactive”.

With COCCn1c(=O)c(C)nc2cnc(N(C)C)nc21 as the molecule, how does the Potency read?
The Potency was “inactive”.

With COc1cccc(N2CCN(S(=O)(=O)c3ccc4c(c3)CCCN4C(C)=O)CC2)c1 as the molecule, how does the Potency read?
The Potency was “inactive”.

Which Potency does the source give for COc1cc(C2c3c(oc4ccccc4c3=O)C(=O)N2c2nc(C)c(C)s2)ccc1O (stereo not drawn) here?
The Potency was “inactive”.

Which Potency does the source give for COc1ccc2c(c1)CCc1c(C(=O)Nc3cc(C)ccc3O)noc1-2 here?
Its Potency is “inactive”.

With Cc1nc2cnc(Nc3ccccc3)nc2n(C[C@H]2CCCO2)c1=O as the molecule, how does the Potency read?
The Potency was “inactive”.

For COc1ccc(-c2nn(C)c(=O)c3ccccc23)cc1CNC(=O)C1CCCCC1, which Potency is on record?
The Potency was “inactive”.

With CCSc1ncc(Cl)c(C(=O)Nc2c(C(=O)c3ccccc3)oc3ccccc23)n1 as the molecule, how does the Potency read?
Its Potency is “inactive”.

For COC(=O)c1cnc(N2CCN(c3ccccc3OC)CC2)c2ccccc12, which Potency is on record?
Its Potency is “inactive”.

For COc1ccccc1CN1CC2(CCN(S(=O)(=O)c3ccccc3)CC2)C1, which Potency is on record?
Its Potency is “inactive”.

With O=C(Cc1ccccc1)Nc1sc2c(c1C(=O)Nc1ccc(Br)cc1)CCC2 as the molecule, how does the Potency read?
Its Potency is “inactive”.

With COc1cccc(CNS(=O)(=O)c2csc(C(N)=O)c2)c1 as the molecule, how does the Potency read?
The Potency was “inactive”.

For CCC(=O)N1c2ccccc2CC1C(=O)N1CCN(c2cccc(OC)c2)CC1 (stereo not drawn), which Potency is on record?
The Potency was “inactive”.

With CS(=O)(=O)N1CCC[C@@]2(CCN(c3ccncc3)C2)C1 as the molecule, how does the Potency read?
The Potency was “inactive”.

For COc1ccc(C2Nc3ccccc3C(=O)N2c2ccc(Cl)cc2)cc1Cn1cc([N+](=O)[O-])cn1 (stereo not drawn), which Potency is on record?
Its Potency is 100 µM (active).

With Cc1cc(C(=O)NCC2Cc3cccc(-c4cncnc4)c3O2)c(C)o1 (stereo not drawn) as the molecule, how does the Potency read?
The Potency was “inactive”.

For Cc1ccc(-c2ccc(C(=O)N3CCc4nnc(CNC(=O)c5ccccc5)n4CC3)cc2)cc1, which Potency is on record?
Its Potency is “inactive”.

Which Potency does the source give for O=C(CN1Cc2ccccc2OC(c2ccccc2)C1)N1CCCCC1c1cccnc1 (stereo not drawn) here?
The Potency was “inactive”.

Which Potency does the source give for CCNc1nc2[nH]c(=O)c3c(c2s1)OC(N)=C(C#N)C3c1cccs1 (stereo not drawn) here?
Its Potency is “inactive”.

Which Potency does the source give for CCC(C)NC(=O)Cn1c(=O)n(-c2ccc(Cl)cc2)c(=O)c2c3c(sc21)CCCC3 (stereo not drawn) here?
Its Potency is “inactive”.

For CN1/C(=C\C=C2\N=C(c3ccc(F)cc3)OC2=O)C(C)(C)c2ccccc21, which Potency is on record?
Its Potency is “inactive”.

For Cc1c(C(=O)NCC2CCCN(C)C2)cnn1-c1nccc(-c2ccco2)n1 (stereo not drawn), which Potency is on record?
The Potency was “inactive”.

Which Potency does the source give for CCOC(=O)c1cc2c(=O)n3ccccc3nc2n(CCCOC)c1=NC(=O)C(C)Oc1ccccc1 (stereo not drawn) here?
The Potency was “inactive”.

With COc1ccccc1-c1cc(C(F)(F)F)nc(S(=O)(=O)CCCC(=O)Nc2cc(C)ccc2O)n1 as the molecule, how does the Potency read?
Its Potency is “inactive”.

Which Potency does the source give for COc1cccc(-c2nc(CS(=O)(=O)CC(=O)N3CCN(c4cc(C)ccc4C)CC3)c(C)o2)c1 here?
The Potency was 20 µM (active).

Which Potency does the source give for O=C1/C(=C\c2cccnc2)CN(Cc2ccccc2)C/C1=C\c1cccnc1 here?
Its Potency is 6.31 µM (active).

Which Potency does the source give for CCOC(=O)N1CCN(C(=O)C2CCCN(c3ncnc4c3sc3cccc(F)c34)C2)CC1 (stereo not drawn) here?
Its Potency is “inactive”.

For C/C=C1\C2C=C(C)CC1(N)c1ccc(=O)[nH]c1C2 (stereo not drawn), which Potency is on record?
The Potency was “inactive”.

Which Potency does the source give for O=C(c1cccc(Br)c1)N1CCN(Cc2cc(=O)n3nc(-c4ccccc4)sc3n2)CC1 here?
The Potency was “inactive”.

For COc1cc2c(cc1OC)[C@@H]1C(=O)c3ccc(O)c(CC=C(C)C)c3OC1CO2 (stereo partly drawn), which Potency is on record?
Its Potency is “inactive”.

For Cc1csc2nc(COC(=O)c3ccccc3NC(=O)c3ccccc3Cl)cc(=O)n12, which Potency is on record?
The Potency was “inactive”.

Which Potency does the source give for COc1ccc(CCNc2cc(N3CCN(C(=O)c4ccccc4OC)CC3)ccc2[N+](=O)[O-])cc1OC here?
The Potency was 8.91 µM (active).

For O=C(NCCc1ccc(F)cc1)c1ccc(S(=O)(=O)N2CCCCC2)cc1, which Potency is on record?
Its Potency is “inactive”.

With O=C(CSc1nc(=O)n(Cc2cccnc2)c2c1CCC2)Nc1ccc(F)cc1F as the molecule, how does the Potency read?
The Potency was “inactive”.

For COc1cc(OC)cc(C(=O)Nc2ccc3nc(Nc4cccc(C(F)(F)F)c4)cc(C)c3c2)c1, which Potency is on record?
The Potency was “inactive”.

For Cc1ccc(-c2nn(CC(C)(C)C)c3ncnc(N)c23)cc1, which Potency is on record?
Its Potency is “inactive”.

With CCN1C(=O)C(=Cc2c(C)n(CC(=O)NCC3CCCO3)c3ccccc23)C(=O)N(CC)C1=S (stereo not drawn) as the molecule, how does the Potency read?
The Potency was 25.1 µM (active).

For CCn1cc(C(=O)NCc2ccccc2)c(=O)c2cc(S(=O)(=O)N3CCCCC3)ccc21, which Potency is on record?
Its Potency is “inactive”.

For COc1ccc(C(=O)Nc2ccccc2C(=O)N/N=C/c2ccc(O)c(OC)c2)cc1, which Potency is on record?
Its Potency is 3.98 µM (active).

For Cc1ccccc1CNC(=O)c1cccc(NC(=O)c2nsc3ccccc23)c1, which Potency is on record?
The Potency was “inactive”.

For C=CC(C1=CC(=O)C=CC1=O)c1ccc(O)cc1 (stereo not drawn), which Potency is on record?
Its Potency is “inactive”.

With Cc1cnc(CNc2cc(-c3c(C)noc3C)ncn2)cn1 as the molecule, how does the Potency read?
The Potency was “inactive”.

Which Potency does the source give for Cc1ccc(NC(=O)c2ccc(CN3CC(=O)N4CCCCC4C3=O)cc2)c(Cl)c1 (stereo not drawn) here?
The Potency was “inactive”.

Which Potency does the source give for COc1ccc(-c2cc(-c3ccccc3)nc3c2COc2ccc(Cl)cc2-3)cc1 here?
Its Potency is “inactive”.

Which Potency does the source give for COc1ccc2c(c1OC)C(=O)OC2Nc1nc(-c2ccccc2)cs1 (stereo not drawn) here?
The Potency was 15.8 µM (active).

For COc1ccccc1Nc1cc(C(=O)NCCCN(C)C2CCCCC2)c2ccccc2n1, which Potency is on record?
The Potency was “inactive”.

Which Potency does the source give for COc1cc(CCC(=O)Nc2ccncc2Cl)cc(OC)c1OC here?
The Potency was “inactive”.

For CCc1ccc(-c2nn(-c3ccccc3C)cc2C(=O)N2CCN(C3CCS(=O)(=O)C3)CC2)cc1 (stereo not drawn), which Potency is on record?
The Potency was “inactive”.

For C=CCN1CCN(C(=O)CCCc2ccccc2)CC1, which Potency is on record?
The Potency was 14.1 µM (active).

For COc1cccc(-n2c(=O)c3c(C)c(C(=O)N(C)C)sc3n(Cc3cccc(C)c3)c2=O)c1, which Potency is on record?
Its Potency is “inactive”.

With O=C(Nc1cccc(F)c1)N1CC[C@@]2(CCCN(C(=O)Oc3ccccc3)C2)C1 as the molecule, how does the Potency read?
Its Potency is “inactive”.

Which Potency does the source give for CC(C)=CCC/C(C)=C/CC/C(C)=C/CC/C(C)=C/CO here?
The Potency was “inactive”.

With Cc1ccc(NS(=O)(=O)c2ccc3c(c2)CC(=O)N3)cc1Cl as the molecule, how does the Potency read?
Its Potency is “inactive”.

For CN(CCO)c1ccc(/C=N/Nc2nncc3ccccc23)cc1, which Potency is on record?
The Potency was 10 µM (active).

Which Potency does the source give for CCCC(=O)Nc1ccc(NC(=O)c2sc3ccccc3c2Cl)cc1 here?
Its Potency is “inactive”.

Which Potency does the source give for CC1(C)CCSC(/C=C/c2ccccc2)=N1 here?
Its Potency is 14.1 µM (active).

With Cn1c(=O)c2c(nc(Br)n2CCSc2nc3ccccc3o2)n(C)c1=O as the molecule, how does the Potency read?
The Potency was “inactive”.

For COc1cccc(C(=O)N(Cc2cccc(Cl)c2)Cc2ccco2)c1, which Potency is on record?
The Potency was “inactive”.

For CN(C)c1ncc2nc(-c3ccc(F)cc3)c(=O)n(Cc3ccc(F)cc3)c2n1, which Potency is on record?
The Potency was “inactive”.

Which Potency does the source give for COc1cccc(Cn2c(=O)c(-c3cc(F)cc(F)c3)nc3cnc(OC)nc32)c1 here?
The Potency was “inactive”.

For CCC1(C2CCN(Cc3cccnc3)CC2)NC(=O)N(CC2COc3ccccc3O2)C1=O (stereo not drawn), which Potency is on record?
The Potency was “inactive”.

For CO[C@H]1C=CO[C@@]2(C)Oc3c(C)c(O)c4c(O)c(c(/C=N/N5CCN(C)CC5)c(O)c4c3C2=O)NC(=O)/C(C)=C\C=C[C@H](C)[C@H](O)[C@@H](C)[C@@H](O)[C@@H](C)[C@H](OC(C)=O)[C@@H]1C, which Potency is on record?
Its Potency is “inactive”.

With O=C(c1csnn1)N1CCC2(CCN(Cc3nccs3)CC2)CC1 as the molecule, how does the Potency read?
The Potency was “inactive”.

With CN(C(=O)CN1CCN(c2cc(-c3ccc(OCc4ccccc4)cc3)ncn2)CC1)c1ccccc1 as the molecule, how does the Potency read?
The Potency was 25.1 µM (active).

With CCc1ccc(CNC(=O)C2CCN(c3nnc(C)c4c(C)n(-c5ccc(C)cc5)nc34)CC2)cc1 as the molecule, how does the Potency read?
Its Potency is “inactive”.

For COCCn1c(CN2CCC(Cc3ccccc3)CC2)nc2c1c(=O)n(C)c(=O)n2C, which Potency is on record?
Its Potency is 15.8 µM (active).

Which Potency does the source give for COc1ccc(N)cc1NC(=O)CN1CCOCC1 here?
The Potency was “inactive”.

Which Potency does the source give for Cc1ccc2nc(COc3ccc(NC(=O)COc4ccccc4F)cc3)cc(=O)n2c1 here?
The Potency was “inactive”.
